PINK1 expr mod – A Quantitative High throughput Screen to Identify Chemical Modulators of PINK1 Expression; PINK1 immunofluorescence, high-content cytometry, 24 h; Potency, µM (doses to about 76.6 µM), most hits filed as activators; 410,000 compounds, 0.2% hits; AID 624263, 2012; active means well fitted activation curve with a large enough effect; inconclusive means small, poorly fitted or top-dose-only effect; cell line not stated here; further: nearly all actives have a fitted effect of over 65% in size
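Stable cell line treated 24 h with compounds at 5 concentrations (CCCP controls), then fixed and immunostained for PINK1 plus nuclear and cell stains; PINK1 immunofluorescence quantified by laser-scanning microplate cytometry.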
TrxR1 inh – qHTS Assay for Inhibitors of Mammalian Selenoprotein Thioredoxin Reductase 1 (TrxR1): qHTS; Thioredoxin reductase 1, cytoplasmic (Rattus norvegicus), O89049; recombinant rTrxR1, NADPH fluorescence consumption, selenite substrate; Potency, µM (titrated, usually from 114 µM), actives largely listed as inhibitors; 390,000 compounds, 1% hits; further: nearly all actives have a fitted effect of over 65% in size
Target sequence (O89049 whole entry, looked up): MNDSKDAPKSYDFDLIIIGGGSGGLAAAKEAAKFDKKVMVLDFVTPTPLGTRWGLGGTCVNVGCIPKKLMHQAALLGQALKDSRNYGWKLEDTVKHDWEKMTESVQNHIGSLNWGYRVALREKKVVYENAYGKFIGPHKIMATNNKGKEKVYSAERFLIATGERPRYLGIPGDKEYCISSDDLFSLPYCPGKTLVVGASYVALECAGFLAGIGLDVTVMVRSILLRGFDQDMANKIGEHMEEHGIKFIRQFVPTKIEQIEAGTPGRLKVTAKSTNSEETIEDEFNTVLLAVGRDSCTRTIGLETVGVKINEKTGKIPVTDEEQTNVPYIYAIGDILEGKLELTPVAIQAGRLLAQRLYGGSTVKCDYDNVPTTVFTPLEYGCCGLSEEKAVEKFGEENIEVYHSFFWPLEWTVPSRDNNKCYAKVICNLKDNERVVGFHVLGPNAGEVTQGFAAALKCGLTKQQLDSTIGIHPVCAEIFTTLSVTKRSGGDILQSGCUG
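Rat TrxR1 (90 nM in the dispensed reagent) was pre-reduced with 400 uM NADPH for 5 min at room temperature, then incubated with compound for 15 min. After 400 uM selenite was added, NADPH fluorescence (Ex 340/Em 450 nm) was followed for 8 min.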
miR-21 reporter – qHTS Assay for Modulators of miRNAs and/orActivators of miR-21; HeLa miR-21 FLuc reporter, luciferase, 48 h; Potency, µM (doses to about 38.3 µM), hits mostly activators; 340,000 tested, under 10 active;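 further: miR-21 action dims this reporter so a rising signal means less miR-21 action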
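HeLa cells stably expressing CMV-driven firefly luciferase with a downstream miR-21 binding sequence, endogenously expressing miR-21, were treated with titrations (up to about 40uM final) for 48 hours at 37 degree Celsius. Luciferase luminescence was read after lysis.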
GALK inh – qHTS Assay for Inhibitors of Human Galactokinase (GALK); P51570; Potency, µM (top dose mostly 57.5 µM), actives largely listed as inhibitors; 270,000 compounds, 0.007% hits; Purified GALK, Kinase-Glo residual ATP luminescence
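Luminescence from leftover ATP (Ultra-Glo luciferase/luciferin) served as read-out after a 1 h room-temperature reaction of 5 nM GALK with 35 uM ATP and 100 uM galactose.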
TrxR1 substrate – qHTS Assay for Substrates of Mammalian Selenoprotein Thioredoxin Reductase 1 (TrxR1): qHTS; purified TrxR1 substrate turnover, NADPH consumption readout; Potency, µM (highest dose often 114 µM); 390,000 compounds, 0.01% hits; further: nearly all actives have a fitted effect of over 50% in size
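Rat TrxR1, dispensed at 90 nM, was prereduced with 400 uM NADPH (final) for 5 min at ~22 deg C, then incubated with compound 15 min before 400 uM selenite. A first-read NADPH fluorescence drop versus no-compound background flagged substrates.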
Large screens that a line does not name were inactive. Sampled rows, rich in hits. Any-hit rate of the full collection: about 1.1%. Unless noted, the call rests on the fitted dose curve; in most records, active means well fitted curve in the direction sought with a large enough effect; inconclusive means small, poorly fitted or top-dose-only effect, or another doubt; inactive means no such curve, though single readings can be large; an effect the other way counts as inactive or inconclusive.

COc1cccc(NC(=O)Nc2cc(-c3cn4cccnc4n3)ccc2OC)c1	none (no result: GALK inh)
O=C1c2ccccc2C2=Nc3ccccc3SC(c3cccc(F)c3)C12 (stereo not drawn)	PINK1 expr mod 40µM
Cc1ccc(C(=O)c2cn(Cc3ccccc3F)c3cc4c(cc3c2=O)OCO4)cc1	none (no result: GALK inh)
Fc1ccc(Nc2ncnc3onc(-c4ccc(Cl)cc4)c23)cc1Cl	none (no result: GALK inh)
CC(N)=NCCCC(N)C(=O)O (stereo not drawn)	none (no result: PINK1 expr mod, miR-21 reporter, GALK inh, TrxR1 substrate)
Cc1ccc2nc(SCC(=O)N3CCN(C(=O)c4ccco4)CC3)[nH]c2c1	TrxR1 inh inconclusive
O=C1c2ccccc2C2=Nc3ccccc3SC(c3ccc(Cl)cc3)C12 (stereo not drawn)	PINK1 expr mod inconclusive, miR-21 reporter inconclusive
Cc1cc2c(c(-c3nc4ccccc4s3)c1)OC(CNC(=O)c1occc1C)C2 (stereo not drawn)	none (no result: TrxR1 inh, miR-21 reporter, GALK inh, TrxR1 substrate)
COc1ccc(NC(=O)c2cc(C)on2)cc1OC	PINK1 expr mod 13µM
CC(C)(C)OC1NS(=O)(=O)OCC1NCOC(Cl)(Cl)Cl (stereo not drawn)	TrxR1 inh 1.8µM (no result: GALK inh)
Cc1ccc(-c2ccc(=O)n(CC(=O)Nc3ccc(F)c(Cl)c3)n2)cc1C	none (no result: GALK inh)
CCCCCCCCn1c2c(c(=N)c3ccccc31)CCC2	PINK1 expr mod 13µM
COc1cccc(-c2nc3cc4c(cc3cc2CN(C(=O)c2cccs2)C2CC2)CCC4)c1OC	none (no result: TrxR1 inh, miR-21 reporter, GALK inh, TrxR1 substrate)
O=C(CSc1nc2c([nH]c3ccccc32)c(=O)n1-c1cccc(C(F)(F)F)c1)N1CCCC1	none (no result: GALK inh)
Cc1cccc(C(=O)N(Cc2ccccc2F)C2CCS(=O)(=O)C2)c1 (stereo not drawn)	none (no result: GALK inh)
Cc1cc(C(=O)OC(C(=O)Nc2cccc(C(F)(F)F)c2)c2ccccc2)c(C)o1 (stereo not drawn)	PINK1 expr mod 35µM
COc1ccc(NC(=O)c2cc(-c3ccc(C)o3)nc3ccccc23)c(OC)c1	TrxR1 inh inconclusive (no result: miR-21 reporter, GALK inh)
Cc1cccc(NC(=S)NNc2ncc(C(F)(F)F)cc2Cl)c1	PINK1 expr mod 20µM, miR-21 reporter inconclusive
COc1cc(OC)c(OC)cc1CN1CCc2nc(Nc3ccc4c(c3)OCCO4)ncc2C1	none (no result: GALK inh)
COc1ccc(NC(=O)c2cc(C(C)C)on2)cc1OC	none
O=C(N/N=C/c1cn(-c2cccs2)nc1-c1ccccc1)c1ccccc1Br	none
CCCC(=O)OCCNc1cc(SCCC(=O)OC)c2nonc2c1[N+](=O)[O-]	TrxR1 inh 10µM
COc1ccc(/C=C/c2c(-c3ccc(OC)cc3)oc3ccccc23)cc1	TrxR1 inh 45µM (no result: GALK inh)
Cc1[nH]n(-c2ccccc2)c(=O)c1C=Nc1cccc(F)c1	none
COc1ccccc1N1CCN(C(=O)c2cnc(N3CCCCC3)c3ccccc23)CC1	none (no result: GALK inh)
COc1ccc(NC(=O)c2cc(-c3ccc(C)o3)nc3ccccc23)cc1OC	TrxR1 inh 28µM
CCN(CCC(=O)O)c1ccc(/C=C/c2ccnc3ccccc23)cc1	none (no result: miR-21 reporter, GALK inh)
COc1ccc(-c2c(C#Cc3ccc(N(C)C)cc3)c3ccccc3n2C)cc1	PINK1 expr mod 18µM (no result: miR-21 reporter, GALK inh)
Cc1ncc2c(c1CNC(=O)c1cncs1)CCN(C(=O)c1csc(-c3cccs3)n1)C2	none (no result: TrxR1 inh, miR-21 reporter, GALK inh, TrxR1 substrate)
CC(=O)Oc1ccc(N2C(=O)C3C4C=CC(O4)C3C2=O)cc1 (stereo not drawn)	TrxR1 inh 5.6µM
CC/C(=N/Nc1cccc(Cl)c1)c1cnnc(SC)n1	PINK1 expr mod 20µM
COc1cc(OC)nc(-n2ncc(Br)c(Br)c2=O)n1	TrxR1 inh 3.5µM, miR-21 reporter inconclusive (no result: GALK inh)
COc1ccc(-c2cc(C(=O)N3CCc4c(cnc(C)c4CNC(=O)c4ccsc4)C3)[nH]n2)cc1	none (no result: TrxR1 inh, miR-21 reporter, GALK inh, TrxR1 substrate)
CCCCOc1ccc(C(=O)CCN2CCOCC2)cc1	TrxR1 inh 3.5µM
Cc1cc(Cl)ccc1OCCCC(=O)N1CCN(C(=O)c2ccco2)CC1	TrxR1 inh 28µM
Cc1ccc(NCC(=O)c2ccc([N+](=O)[O-])cc2)cc1	none
CCCCCn1c2c(c(=N)c3ccccc31)CCC2	miR-21 reporter inconclusive
C=CCC1NS(=O)(=O)OCC1NC(=O)OCC(Cl)(Cl)Cl (stereo not drawn)	none (no result: GALK inh)
CC1(C)CC(=O)C2=C(C1)NC1=C(C(=O)c3ccccc31)C2c1ccccc1 (stereo not drawn)	TrxR1 inh 40µM
O=C(CN(CCc1ccccc1)C(=O)Cn1nnc(-c2cccs2)n1)NCc1ccco1	TrxR1 inh 50µM
CC(C)c1ccc(CN(C(=O)/C=C/c2ccco2)C2CCS(=O)(=O)C2)cc1 (stereo not drawn)	TrxR1 inh 14µM
CN(Cc1ccccc1)C(=O)c1ccc2c(c1)N(Cc1ccccc1F)C(=O)c1ccccc1S2(=O)=O	none (no result: GALK inh)
COc1cccc(-c2cc(C(=O)Nc3cc(OC)c(OC)c(OC)c3)no2)c1	PINK1 expr mod 11µM
FC(F)(F)c1cnc(NNC(=S)Nc2ccccc2Cl)c(Cl)c1	PINK1 expr mod inconclusive, miR-21 reporter inconclusive
COc1ccc(Cl)cc1NC(=O)Cn1cc2c(n1)CCC(C)C2 (stereo not drawn)	none (no result: GALK inh)
O=C(Cc1ccccc1)Nc1cccc(N2C(=O)C=CC2=O)c1	TrxR1 inh 3.5µM, miR-21 reporter inconclusive
O=[N+]([O-])c1c(NCCCO)cc(SCc2ccco2)c2nonc12	TrxR1 inh 14µM (no result: GALK inh)
CCn1c(Cl)c(C=O)s/c1=N\S(=O)(=O)c1ccccc1	TrxR1 inh 1.4µM, miR-21 reporter inconclusive
O=C(/C=C/c1ccccc1[N+](=O)[O-])Oc1ccccc1	none (no result: PINK1 expr mod, TrxR1 inh, TrxR1 substrate)
CC(=O)OCCNc1cc(SCc2ccco2)c2nonc2c1[N+](=O)[O-]	TrxR1 inh 22µM
COc1cc2nc(N3CCNCC3)nc(N)c2cc1OC	TrxR1 inh 79µM (no result: PINK1 expr mod)
COc1cc2nc(N3CCN(c4cc(C)ccc4C)CC3)nc(N)c2cc1OC	miR-21 reporter inconclusive
COC(=O)C(=Cc1ccccc1[N+](=O)[O-])C(=O)OC	TrxR1 inh 56µM, miR-21 reporter inconclusive
O=C(/C=C/c1ccco1)N(Cc1ccccc1F)C1CCS(=O)(=O)C1 (stereo not drawn)	TrxR1 inh 28µM
CC(=O)Nc1ccc2oc(-c3ccccc3)nc2c1	none
Cc1ccc(NCCC(=O)c2cccc([N+](=O)[O-])c2)c(C)c1	TrxR1 inh 3.2µM
Cc1ccc(/C(O)=C2/C(=O)C(=O)N(Cc3ccco3)C2c2cccs2)cc1 (stereo not drawn)	none
Cc1ccc(NC(=O)C(OC(=O)c2cc(C)oc2C)c2ccccc2)cc1 (stereo not drawn)	none
CC(=O)Oc1cccc(N2C(=O)C3C4C=CC(C4=C(C)C)C3C2=O)c1 (stereo not drawn)	TrxR1 inh 40µM
Cc1ccc(C(=O)CNc2cccc([N+](=O)[O-])c2)cc1	none

High-throughput results: PubChem, National Center for Advancing Translational Sciences (NCATS)
